The values below come from the antibiotic and cytotoxicity screens of Wong et al. (2023).

The campaign covered roughly 39,000 compounds. About 3,300 (8.5%) were called active. Many of the other results were omitted from the sample, so actives are more common in it than they were.

For this experiment, the system named is HepG2. As to the kind of experiment: cytotoxicity call (relative viability < 0.9). The settings on record: 10 µM.
In the case of `C[C@H](CO)N1C[C@H](C)[C@H](CN(C)Cc2ccc(Cl)c(Cl)c2)Oc2ccc(NS(=O)(=O)c3ccccc3)cc2CC1=O`, the cytotoxicity call was “inactive”. As for `Cc1noc(C)c1S(=O)(=O)Nc1ccc2c(c1)C(=O)N([C@@H](C)CO)C[C@H](C)[C@H](CN(C)C(=O)NC1CCCCC1)O2`, the entry is “inactive”; as for `Cc1noc(C)c1S(=O)(=O)Nc1cccc2c1O[C@@H](CN(C)C(=O)Nc1ccccc1)[C@@H](C)CN([C@@H](C)CO)C2=O`, “inactive”. `O=C(OC1Cc2c(O)cc(O)cc2OC1c1cc(O)c(=O)c2c(O)c(O)cc(C3Oc4cc(O)cc(O)c4CC3O)c2c1)c1cc(O)c(O)c(O)c1` (centres undefined): the cytotoxicity call is “inactive”. In the case of `COCCCNC(=O)[C@@]1(Cc2ccccc2I)c2ccccc2C(=O)N(C2CCCCC2)[C@H]1c1ccc(CO)cc1`, the cytotoxicity call was “active”. With `C[C@@H]1CN([C@H](C)CO)C(=O)c2cccc(NC(=O)NC3CCCCC3)c2O[C@@H]1CN(C)S(C)(=O)=O` the entry was “inactive”. Consider `C[C@@H]1CN([C@@H](C)CO)C(=O)Cc2cc(NC(=O)Nc3ccc4c(c3)OCO4)ccc2O[C@H]1CN(C)C(=O)Nc1ccc(C(F)(F)F)cc1`, for which the cytotoxicity call was “inactive”. Regarding `C[C@H](CO)N1C[C@H](C)[C@H](CN(C)Cc2ccc(C(=O)Nc3ccccc3N)cc2)Oc2c(NC(=O)c3nc4ccccc4s3)cccc2C1=O`, the cytotoxicity call is “inactive”. Regarding `Cc1ccc(-c2ccc3c(c2)O[C@H](CN(C)C(=O)CN(C)C)[C@@H](C)CN([C@H](C)CO)S3(=O)=O)cc1`, the cytotoxicity call was “inactive”.

Consider `C[C@@H]1CN([C@@H](C)CO)S(=O)(=O)c2ccc(C#Cc3ccncc3)cc2O[C@@H]1CN(C)S(=O)(=O)c1ccc(F)cc1`, for which the cytotoxicity call is “active”. In the case of `C[C@H](CO)N1C[C@H](C)[C@@H](CN(C)C(=O)Nc2ccc(F)cc2)OCCCC[C@H](C)Oc2ccc(NC(=O)CCC(F)(F)F)cc2C1=O`, the cytotoxicity call is “inactive”.

For `C[C@H]1CN([C@@H](C)CO)C(=O)c2cc(C#CCC3CCCC3)cnc2O[C@@H]1CN(C)C(=O)c1cnccn1`, the cytotoxicity call is “inactive”. For `C[C@@H]1CCCCO[C@@H](CN(C)CC2CC2)[C@@H](C)CN([C@H](C)CO)C(=O)c2cc(NC(=O)Nc3ccc4c(c3)OCO4)ccc2O1`, the cytotoxicity call is “inactive”. As for `O=C(C[C@H]1CC[C@@H]2[C@H](COC[C@H](O)CN2S(=O)(=O)c2ccccc2)O1)N1CCOCC1`, the entry is “inactive”; as for `C[C@@H]1CN([C@H](C)CO)S(=O)(=O)c2ccc(C#CC3CC3)cc2O[C@H]1CN(C)C(=O)C1CCCCC1`, “inactive”; as for `C[C@@H]1CN([C@H](C)CO)C(=O)c2cc(NC(=O)Nc3ccc(C(F)(F)F)cc3)ccc2O[C@H]1CN(C)Cc1ccc(-c2ccccc2)cc1`, “active”.

Turning to `Cc1ccc(S(=O)(=O)N2C[C@H](O)COC[C@H]3O[C@H](CC(=O)NCc4ccc5c(c4)OCO5)CC[C@@H]32)cc1`, the cytotoxicity call is “inactive”. As for `C[C@H](CO)N1C[C@H](C)[C@H](CN(C)C(=O)Nc2ccc3c(c2)OCO3)Oc2ccc(NS(=O)(=O)c3cn(C)cn3)cc2CC1=O`, the entry is “inactive”. With `C[C@@H]1CCCCO[C@H](CN(C)Cc2ccc(Cl)c(Cl)c2)[C@H](C)CN([C@@H](C)CO)C(=O)c2cc(NC(=O)Nc3ccccc3)ccc2O1`, the cytotoxicity call was “active”. For `C[C@@H]1CN([C@H](C)CO)C(=O)CCCn2nncc2CO[C@@H]1CN(C)C(=O)Nc1ccnc(N2CCOCC2)c1`, the cytotoxicity call was “inactive”. With `C[C@H](CO)N1C[C@H](C)[C@@H](CN(C)S(=O)(=O)c2cccc(F)c2)Oc2ncc(C#CC3CCCC3)cc2C1=O` the entry was “inactive”. As for `Cc1noc(C)c1NC(=O)Nc1ccc2c(c1)C(=O)N([C@H](C)CO)C[C@H](C)[C@@H](CN(C)CC1CCCCC1)OCCCC[C@H](C)O2`, the entry is “inactive”. On to `Cc1ccc(S(=O)(=O)Nc2ccc3c(c2)C(=O)N([C@H](C)CO)C[C@@H](C)[C@H](CN(C)Cc2ccccc2)OCCCC[C@H](C)O3)cc1`, for which the cytotoxicity call is “active”. Consider `O=C(CN1CCOCC1)NCC[C@H]1CC[C@@H](NC(=O)c2ccccc2F)[C@@H](CO)O1`, for which the cytotoxicity call was “inactive”. With `C[C@@H]1CN([C@H](C)CO)C(=O)c2ccccc2-c2ccccc2CO[C@H]1CN(C)C(=O)Nc1cccc(Cl)c1Cl` the entry was “inactive”; with `COc1ccc(CN(C)C[C@H]2OCCCC[C@H](C)Oc3ccc(NS(=O)(=O)c4ccc(OC)cc4)cc3C(=O)N([C@H](C)CO)C[C@@H]2C)cc1`, “inactive”. As for `COc1ccc(NC(=O)N(C)C[C@@H]2OCCCC[C@H](C)Oc3ccc(NS(=O)(=O)c4c(C)noc4C)cc3C(=O)N([C@@H](C)CO)C[C@@H]2C)cc1`, the entry is “inactive”. As for `C[C@H]1CN([C@@H](C)CO)S(=O)(=O)c2ccc(C#Cc3ccncc3)cc2O[C@@H]1CN(C)C(=O)C1CCC1`, the entry is “inactive”; as for `C[C@@H]1CCCCO[C@H](CN(C)C(=O)Nc2ccc(F)cc2)[C@H](C)CN([C@H](C)CO)C(=O)c2cc(NC(=O)Cc3ccccc3)ccc2O1`, “inactive”; as for `COC(=O)C1=CO[C@@H](O[C@@H]2O[C@H](CO)[C@@H](O)[C@H](O)[C@H]2O)[C@@H]2[C@@H](C)[C@@H](O)C[C@H]12`, “inactive”.

On to `C[C@@H]1CN([C@H](C)CO)C(=O)c2cc(NC(=O)Nc3ccc(F)cc3)ccc2O[C@@H](C)CCCCO[C@H]1CN(C)Cc1ccccc1`, for which the cytotoxicity call was “active”. With `CN1C(=O)c2cc(NC(=O)C3CCCC3)ccc2OC[C@H]2O[C@@H](CC(=O)NCCc3ccncc3)CC[C@H]21` the entry was “inactive”; with `C[C@H](CO)N1C[C@H](C)[C@H](CN(C)C(=O)Nc2ccccc2)Oc2c(NC(=O)c3ccc(-c4nccs4)cc3)cccc2C1=O`, “inactive”; with `C[C@@H]1CN([C@@H](C)CO)C(=O)Cc2cc(NS(=O)(=O)c3ccc(Cl)cc3)ccc2O[C@@H]1CN(C)Cc1ccc(Oc2ccccc2)cc1`, “active”. For `Nc1ncnc2c1ncn2[C@@H]1O[C@H](CSCC[C@H](N)C(=O)O)[C@@H](O)[C@H]1O`, the cytotoxicity call is “inactive”. `COc1ccc(C=CC(=O)O)cc1OC`: the cytotoxicity call is “inactive”. With `CCOC(=O)C1=C(C)N[C@@]2(O)C[C@@H]1[C@H]1CO[C@@H]2O1` the entry was “inactive”; with `O=C(N[C@@H](c1ccccc1)c1ccc2ccccc2n1)C1CCN(CCOc2ccc(Cl)cc2Cl)CC1`, “inactive”; with `C[C@@H]1CCCCO[C@H](CN(C)CC2CCCCC2)[C@H](C)CN([C@@H](C)CO)C(=O)c2cc(NC(=O)Cc3ccccc3)ccc2O1`, “inactive”. As for `C[C@@H]1CN([C@@H](C)CO)C(=O)c2cccc(NC(=O)C3CCCCC3)c2O[C@H]1CN(C)Cc1ccc(-c2ccccc2)cc1`, the entry is “inactive”. As for `COc1ccc2c3c([nH]c2c1)[C@@H](CO)N(C[C@]13CCN(CC1)Cc1ccccc1)S(=O)(=O)c1cn(cn1)C`, the entry is “inactive”; as for `C[C@H](CO)N1C[C@H](C)[C@@H](CN(C)Cc2ccc(-c3ccccc3)cc2)Oc2c(NC(=O)c3ccc(-c4nccs4)cc3)cccc2C1=O`, “inactive”.

Consider `C[C@H]1CN([C@@H](C)CO)C(=O)Cc2cc(NC(=O)Cn3cnnn3)ccc2O[C@H]1CN(C)Cc1ccc(C(=O)O)cc1`, for which the cytotoxicity call was “inactive”. With `Cc1noc(C)c1S(=O)(=O)Nc1ccc2c(c1)CC(=O)N([C@@H](C)CO)C[C@H](C)[C@H](CN(C)Cc1ccc3c(c1)OCO3)O2` the entry was “inactive”. As for `COc1ccccc1C#Cc1cnc2c(c1)C(=O)N([C@H](C)CO)C[C@H](C)[C@H](CN(C)S(=O)(=O)c1cn(C)cn1)O2`, the entry is “inactive”; as for `C[C@@H]1CN([C@@H](C)CO)C(=O)CCCn2nncc2CO[C@@H]1CN(C)C(=O)Nc1ccc2c(c1)OCCO2`, “inactive”. As for `C[C@H]1CN([C@@H](C)CO)C(=O)c2cccc(NC(=O)C3CCCCC3)c2O[C@H]1CN(C)Cc1ccc(Cl)c(Cl)c1`, the entry is “inactive”. On to `COCC(=O)Nc1ccc2c(c1)[C@@H]1C[C@H](CC(=O)N3CCOCC3)O[C@H](CO)[C@@H]1O2`, for which the cytotoxicity call was “inactive”. With `CON=C(C(=O)NC1C(=O)N2C(C(=O)O)=C(CSC(=O)c3ccco3)CSC12)c1csc(N)n1.Cl` (centres undefined), the cytotoxicity call was “inactive”. As for `C[C@H]1CN([C@@H](C)CO)C(=O)c2cccc(NC(=O)c3ccncc3)c2O[C@H]1CN(C)S(=O)(=O)c1cn(C)cn1`, the entry is “inactive”; as for `NNC(=S)NCc1ccc(F)cc1`, “inactive”; as for `COc1ccc(NC(=O)N(C)C[C@@H]2Oc3ccc(NS(C)(=O)=O)cc3C(=O)N([C@H](C)CO)C[C@H]2C)cc1`, “inactive”. On to `COc1ccccc1S(=O)(=O)N[C@H]1CC[C@@H](CCNC(=O)C2CCOCC2)O[C@H]1CO`, for which the cytotoxicity call was “inactive”. With `COc1ccc(NC(=O)N(C)C[C@@H]2Oc3c(NC(=O)Nc4cccc5ccccc45)cccc3C(=O)N([C@H](C)CO)C[C@@H]2C)cc1` the entry was “inactive”; with `C[C@H](CO)N1C[C@H](C)[C@H](CN(C)Cc2ccc(F)cc2)Oc2cc(C#CC3CC3)ccc2S1(=O)=O`, “inactive”; with `O=C(CCCCCCC(=O)Nc1ccccc1)NO`, “active”. With `COc1ccc(S(=O)(=O)Nc2ccc3c(c2)CC(=O)N([C@H](C)CO)C[C@@H](C)[C@H](CN(C)CC2CC2)O3)cc1` the entry was “inactive”; with `Cn1nnnc1NCc1ccccc1`, “inactive”; with `COc1cc(C(=O)N2CCC(N3CCN(C)CC3)CC2)ccc1Nc1ncc2c(n1)N(C)c1ccccc1C(=O)N2C`, “active”. As for `Cc1ccc(S(=O)(=O)Nc2ccc3c(c2)C(=O)N([C@H](C)CO)C[C@@H](C)[C@@H](CN(C)Cc2ccc(Cl)c(Cl)c2)OCCCC[C@H](C)O3)cc1`, the entry is “inactive”; as for `O=C(N[C@@H](c1ccc(F)cc1)c1ccc2ccccc2n1)C1CCN(CCOc2ccc(F)cc2)CC1`, “active”; as for `Cc1noc(C)c1NC(=O)N(C)C[C@H]1OCCCC[C@H](C)Oc2ccc(NC(=O)C3CCCCC3)cc2C(=O)N([C@@H](C)CO)C[C@@H]1C`, “inactive”.

On to `C[C@H](CO)N1C[C@H](C)[C@H](CN(C)C(=O)CN(C)C)Oc2cc(-c3cncnc3)ccc2S1(=O)=O`, for which the cytotoxicity call is “inactive”. `O=C(O)Cn1cccn1`: the cytotoxicity call was “inactive”. With `C[C@@H]1CN([C@@H](C)CO)C(=O)Cc2cc(NC(=O)CCC(F)(F)F)ccc2O[C@@H]1CN(C)Cc1ccc(-c2ccccc2)cc1`, the cytotoxicity call was “inactive”. `CC(C)N1C[C@H](C)[C@@H](CN(C)Cc2ccc(Oc3ccccc3)cc2)Oc2c(NC(=O)c3ccccc3)cccc2C1=O`: the cytotoxicity call was “active”. As for `C[C@@H]1CN([C@H](C)CO)C(=O)Cc2cc(NS(=O)(=O)c3cccs3)ccc2O[C@H]1CN(C)Cc1ccc(Oc2ccccc2)cc1`, the cytotoxicity call is “active”.
